Experimental data from publication PMC9911399, “Two distinct binding modes provide the RNA-binding protein RbFox with extraordinary sequence specificity”.
Changes are numbered by the printed parent chain; changes in the protein carry UniProt numbers. Whole data set: some 16,000 sequences, median “ka relative to ugcaugu” near 0.0091, cut for the highest 2% near 0.032. The list comes from a sample in which the highest values are over-represented; it also holds similar and randomly drawn sequences.

T1: RBFOX1 RRM (Homo sapiens, UniProt Q9NWB1 109-208)
T1 sequence: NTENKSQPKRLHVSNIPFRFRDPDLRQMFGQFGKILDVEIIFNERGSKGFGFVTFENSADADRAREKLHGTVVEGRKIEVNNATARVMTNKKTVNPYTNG

B1: CUGCAGA (DNA:RNA)
RNA: GGGAGACCGGAAUUCAGAUUGUCCCUGCAGAUUAAAUCCCGUCGUAGCCACCA
DNA 1: CAATCTGAATTCCGGTCTCCC
DNA 2: TGGTGGCTACGACGGGATT
B2: AUUUAGA (DNA:RNA)
RNA: B1 RNA with C25A, G27U, C28U
DNA 1: CAATCTGAATTCCGGTCTCCC
DNA 2: TGGTGGCTACGACGGGATT
B3: GAACGUU (DNA:RNA)
RNA: B1 RNA with C25G, U26A, G27A, A29G, G30U, A31U
DNA 1: CAATCTGAATTCCGGTCTCCC
DNA 2: TGGTGGCTACGACGGGATT
B4: CGGCGCA (DNA:RNA)
RNA: B1 RNA with U26G, A29G, G30C
DNA 1: CAATCTGAATTCCGGTCTCCC
DNA 2: TGGTGGCTACGACGGGATT
B5: CCGCUCA (DNA:RNA)
RNA: B1 RNA with U26C, A29U, G30C
DNA 1: CAATCTGAATTCCGGTCTCCC
DNA 2: TGGTGGCTACGACGGGATT
B6: UUAGAAU (DNA:RNA)
RNA: B1 RNA with C25U, G27A, C28G, G30A, A31U
DNA 1: CAATCTGAATTCCGGTCTCCC
DNA 2: TGGTGGCTACGACGGGATT
B7: GUAUACC (DNA:RNA)
RNA: B1 RNA with C25G, G27A, C28U, G30C, A31C
DNA 1: CAATCTGAATTCCGGTCTCCC
DNA 2: TGGTGGCTACGACGGGATT
B8: UGGCUCU (DNA:RNA)
RNA: B1 RNA with C25U, U26G, A29U, G30C, A31U
DNA 1: CAATCTGAATTCCGGTCTCCC
DNA 2: TGGTGGCTACGACGGGATT
B9: CUGUGGC (DNA:RNA)
RNA: B1 RNA with C28U, A29G, A31C
DNA 1: CAATCTGAATTCCGGTCTCCC
DNA 2: TGGTGGCTACGACGGGATT
B10: CUGGCUG (DNA:RNA)
RNA: B1 RNA with C28G, A29C, G30U, A31G
DNA 1: CAATCTGAATTCCGGTCTCCC
DNA 2: TGGTGGCTACGACGGGATT
B11: UGGGCUC (DNA:RNA)
RNA: B1 RNA with C25U, U26G, C28G, A29C, G30U, A31C
DNA 1: CAATCTGAATTCCGGTCTCCC
DNA 2: TGGTGGCTACGACGGGATT
B12: UUGGCUG (DNA:RNA)
RNA: B1 RNA with C25U, C28G, A29C, G30U, A31G
DNA 1: CAATCTGAATTCCGGTCTCCC
DNA 2: TGGTGGCTACGACGGGATT
B13: CGGCUGU (DNA:RNA)
RNA: B1 RNA with U26G, A29U, A31U
DNA 1: CAATCTGAATTCCGGTCTCCC
DNA 2: TGGTGGCTACGACGGGATT
B14: UGGCUGU (DNA:RNA)
RNA: B1 RNA with C25U, U26G, A29U, A31U
DNA 1: CAATCTGAATTCCGGTCTCCC
DNA 2: TGGTGGCTACGACGGGATT
B15: GUGGCUG (DNA:RNA)
RNA: B1 RNA with C25G, C28G, A29C, G30U, A31G
DNA 1: CAATCTGAATTCCGGTCTCCC
DNA 2: TGGTGGCTACGACGGGATT
B16: CUGGCUC (DNA:RNA)
RNA: B1 RNA with C28G, A29C, G30U, A31C
DNA 1: CAATCTGAATTCCGGTCTCCC
DNA 2: TGGTGGCTACGACGGGATT
B17: UUGGCUC (DNA:RNA)
RNA: B1 RNA with C25U, C28G, A29C, G30U, A31C
DNA 1: CAATCTGAATTCCGGTCTCCC
DNA 2: TGGTGGCTACGACGGGATT
B18: CCCUGGC (DNA:RNA)
RNA: B1 RNA with U26C, G27C, C28U, A29G, A31C
DNA 1: CAATCTGAATTCCGGTCTCCC
DNA 2: TGGTGGCTACGACGGGATT
B19: GUGCUGU (DNA:RNA)
RNA: B1 RNA with C25G, A29U, A31U
DNA 1: CAATCTGAATTCCGGTCTCCC
DNA 2: TGGTGGCTACGACGGGATT
B20: CAUUUCG (DNA:RNA)
RNA: B1 RNA with U26A, G27U, C28U, A29U, G30C, A31G
DNA 1: CAATCTGAATTCCGGTCTCCC
DNA 2: TGGTGGCTACGACGGGATT
B21: UAUCCUA (DNA:RNA)
RNA: B1 RNA with C25U, U26A, G27U, A29C, G30U
DNA 1: CAATCTGAATTCCGGTCTCCC
DNA 2: TGGTGGCTACGACGGGATT
B22: GAGGAUC (DNA:RNA)
RNA: B1 RNA with C25G, U26A, C28G, G30U, A31C
DNA 1: CAATCTGAATTCCGGTCTCCC
DNA 2: TGGTGGCTACGACGGGATT
B23: GUAUACA (DNA:RNA)
RNA: B1 RNA with C25G, G27A, C28U, G30C
DNA 1: CAATCTGAATTCCGGTCTCCC
DNA 2: TGGTGGCTACGACGGGATT
B24: GUUGCGA (DNA:RNA)
RNA: B1 RNA with C25G, G27U, C28G, A29C
DNA 1: CAATCTGAATTCCGGTCTCCC
DNA 2: TGGTGGCTACGACGGGATT
B25: AUCUGUA (DNA:RNA)
RNA: B1 RNA with C25A, G27C, C28U, A29G, G30U
DNA 1: CAATCTGAATTCCGGTCTCCC
DNA 2: TGGTGGCTACGACGGGATT
B26: ACGGGUC (DNA:RNA)
RNA: B1 RNA with C25A, U26C, C28G, A29G, G30U, A31C
DNA 1: CAATCTGAATTCCGGTCTCCC
DNA 2: TGGTGGCTACGACGGGATT
B27: UGUGAUC (DNA:RNA)
RNA: B1 RNA with C25U, U26G, G27U, C28G, G30U, A31C
DNA 1: CAATCTGAATTCCGGTCTCCC
DNA 2: TGGTGGCTACGACGGGATT
B28: CCAGUCU (DNA:RNA)
RNA: B1 RNA with U26C, G27A, C28G, A29U, G30C, A31U
DNA 1: CAATCTGAATTCCGGTCTCCC
DNA 2: TGGTGGCTACGACGGGATT
B29: UCAGGUC (DNA:RNA)
RNA: GGGAGACCGGAAUUCAGAUUGUCCUCAGGUCUUAAAUCCCGUCGUAGCCACCA
DNA 1: CAATCTGAATTCCGGTCTCCC
DNA 2: TGGTGGCTACGACGGGATT
B30: GGAAAAU (DNA:RNA)
RNA: B1 RNA with C25G, U26G, G27A, C28A, G30A, A31U
DNA 1: CAATCTGAATTCCGGTCTCCC
DNA 2: TGGTGGCTACGACGGGATT
B31: CUAUCGG (DNA:RNA)
RNA: B1 RNA with G27A, C28U, A29C, A31G
DNA 1: CAATCTGAATTCCGGTCTCCC
DNA 2: TGGTGGCTACGACGGGATT

What follows are binders tested against T1, RBFOX1 RRM (assay: EMSA; HiTS-Eq, 1 nM pool, 10 min; buffer printed only for the single-RNA assays: 10 mM Tris pH 7.5, 150 mM NaCl, 3.4 mM EDTA, 0.001% NP-40, 30 C). Details: tags: His6 N-terminal (pET28a); label: 5' 32P.
Summary of the method: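 These values rest on relative association constants, computed from read-count changes of each RNA species versus the control reaction and normalised to the cognate motif. Reads came from free RNA recovered by 8% native PAGE after purified RbFox RRM (wild type or mutant) at increasing concentrations was equilibrated for 10 min in 50 µL with 1 nM of a 5′-radiolabelled pool with 7 randomized nucleotides and DNA-annealed flanks.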

Binder | binding signal
B1 | 0.0168 KA relative to UGCAUGU
B2 | 0.0108 KA relative to UGCAUGU
B3 | 0.0166 KA relative to UGCAUGU
B4 | 0.0121 KA relative to UGCAUGU
B5 | 0.00712 KA relative to UGCAUGU
B6 | 0.00773 KA relative to UGCAUGU
B7 | 0.0043 KA relative to UGCAUGU
B8 | 0.0197 KA relative to UGCAUGU
B9 | 0.0106 KA relative to UGCAUGU
B10 | 0.0348 KA relative to UGCAUGU
B11 | 0.0362 KA relative to UGCAUGU
B12 | 0.0406 KA relative to UGCAUGU
B13 | 0.0179 KA relative to UGCAUGU
B14 | 0.0395 KA relative to UGCAUGU
B15 | 0.0289 KA relative to UGCAUGU
B16 | 0.0211 KA relative to UGCAUGU

Binder | binding signal
B17 | 0.0219 KA relative to UGCAUGU
B18 | 0.011 KA relative to UGCAUGU
B19 | 0.021 KA relative to UGCAUGU
B20 | 0.00769 KA relative to UGCAUGU
B21 | 0.00279 KA relative to UGCAUGU
B22 | 0.0149 KA relative to UGCAUGU
B23 | 0.00201 KA relative to UGCAUGU
B24 | 0.0206 KA relative to UGCAUGU
B25 | 0.00557 KA relative to UGCAUGU
B26 | 0.0159 KA relative to UGCAUGU
B27 | 0.0227 KA relative to UGCAUGU
B28 | 0.00457 KA relative to UGCAUGU
B29 | 0.0155 KA relative to UGCAUGU
B30 | 0.00757 KA relative to UGCAUGU
B31 | 0.00622 KA relative to UGCAUGU
